SRC1 inh: human NCOA1 inhibition; HEK293 GAL4-SRC1 luciferase reporter, luminescence; 360,000 tested, 0.12% active; inhibition, % at 3.6 µM; AID 588354;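 active means inhibition above the campaign mean plus 3 SD, with each screening campaign given its own cutoff, cut at about 60% in these data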
LRH-1 inv ag: NR5A2 inverse agonism in reporter assay. inhibition, % at 3.6 µM. HEK293T StAR-luciferase reporter, LRH-1 transfected, 24 h. AID 602396. O00482. 360,000 tested, 0.13% active;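 active means inhibition above the mean inhibition of all tested compounds plus 3 SD, cut at about 73% in these data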
COUP-TFII inh: NR2F2 (human) inhibition, primary screen; P24468; HEK293T NGFI-A luciferase reporter, luminescence; inhibition, % at 8.6 µM; 370,000 tested, 0.7% active;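 active means inhibition above a per-plate cutoff, mean inhibition of test wells between control levels plus 3 SD, cut at about 38% in these data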;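 further: cells cotransfected with COUP-TFII expression vector driving the NGFI-A reporter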
GalR3 antagonist: blocks the human galanin receptor 3. O60755. HEK293 GalR3-CNG cAMP membrane potential fluorescence; galR3 body fused to GalR1 C-terminus. inhibition, % at 3 µM. 360,000 tested, 0.44% active;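 active means inhibition above the screen-wide average plus 3 SD, cut at about 13% in these data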;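 further: forskolin and galanin both at EC90 stimulate the cells; cAMP rise reported by CNG channel membrane potential dye signal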
SRC2 inh: human SRC2 (NCOA2) inhibition; Q15596; HEK293 GAL4-SRC2 luciferase reporter, luminescence; inhibition, % at 9 µM; 370,000 tested, 0.17% active; AID 651957;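 active means inhibition above the mean inhibition of all tested compounds plus 3 SD, set per campaign, cut at about 52% in these data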
NCOA3 inh: inhibits human SRC3 coactivator; Q9Y6Q9; HEK293 GAL4-SRC3 luciferase reporter, luminescence; inhibition, % at 3.6 µM; 360,000 tested, 0.17% active; AID 588352;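 active means inhibition above a per-campaign cutoff, the mean of all compounds plus 3 SD, cut at about 60% in these data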;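 further: higher means less SRC3-driven luciferase light from the GAL4 reporter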
Gal4-VP16 ctr: counter-screen for COUP-TFII antagonists: inhibitors of VP16; shares compounds with COUP-TFII inh; HEK293 Gal4-VP16 luciferase reporter, luminescence; inhibition, % at 8.5 µM; 2,500 tested, 25% active; AID 687007; in the data active means inhibition above about 13%
NR2F2 inh conf: confirmation of human COUP-TFII (NR2F2) inhibitors | inhibition, % at 8.5 µM | shares compounds with COUP-TFII inh | HEK293 NGFI-A luciferase reporter, luminescence | 2,500 tested, 45% active;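 active means mean inhibition over three repeats above a set limit taken from the earlier primary screen, cut at about 38% in these data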
Numbers stand for hits; i = inactive; nt = no result given. Compounds with a hit are over-represented: about 1.1% of the library has one in this group of screens.

SMILES	SRC1 inh	LRH-1 inv ag	COUP-TFII inh	GalR3 antagonist	SRC2 inh	NCOA3 inh	Gal4-VP16 ctr	NR2F2 inh conf
COC(=O)[C@]12C[C@H](CC(=O)NCc3cccc4ccccc34)C(=O)N(Cc3ccc4c(c3)OCO4)C1=C[C@H](COCc1ccccc1)O[C@@H]2C	nt	nt	i	i	i	nt	nt	nt
CC(=O)c1cc(-c2cccc(CO)c2)c(=O)n2c1CCC2	nt	nt	i	nt	i	nt	nt	nt
C[C@@H]1C[C@@H]2O[C@H]2CCCCC(=O)Cc2cc(O)cc(O)c2C(=O)O1	nt	nt	63	nt	i	nt	59	65
NCCCNc1nc(N)c([N+](=O)[O-])c(NC2CCCCC2)n1	i	i	41.1	i	i	i	i	i
O=C(NCC1CCN(C(=O)C(=O)c2cc3ccccc3o2)CC1)c1ccc2c(c1)OCCCO2	nt	nt	i	i	i	nt	nt	nt
Cc1ccc(-n2c(SCC(=O)Nc3ccc(OCc4ccccc4)cc3)nnc2-c2ccco2)cc1	nt	nt	i	nt	i	nt	nt	nt
Cc1ccc(Cc2c(-c3ccco3)nc3c4ccccc4ccn23)cc1	i	i	41	i	i	i	i	i
Nc1cc[n+](CC(=O)c2ccc3c(c2)OCCO3)cc1	i	i	39.7	i	i	i	i	i
CCOC(=O)c1c(NC(=O)CN(CC)CC)sc2c1CCN(C(=O)OCC)C2	i	i	i	i	i	i	nt	nt
Cn1nc(-c2ccccn2)nc2c(=O)n(C)c(=O)nc1-2	89	84	54	i	i	93	30	i
Cc1ccc(S(=O)(=O)N2CCOCC2)cc1C(=O)Nc1ccc(N2CCCCCC2)cc1	i	i	40	i	i	i	i	i
N=c1c2c(n(Cc3ccc(F)cc3)c3c1CCC3)CCCC2	i	i	39	i	i	i	i	i
COc1ccccc1/C=C/c1nc2ccccc2c(=O)o1	i	i	i	i	i	i	nt	nt
O=C1CCC[C@H]2C[C@H](NCc3ccc(Cl)cc3)CC[C@]23CCCN13	nt	nt	i	nt	nt	nt	nt	nt
COc1ccc(-c2coc3c(C(=O)NCCN4CCOCC4)cccc23)c(C)c1	i	i	i	i	i	i	nt	nt
c1ccc(-c2c[n+]3c(n2-c2ccccc2)CCC3)cc1	i	i	i	i	i	i	nt	nt
COC(=O)C[C@H]1CC[C@H]2[C@H](COc3ccc(NC(=O)C4CCOCC4)cc3C(=O)N2C)O1	nt	nt	i	nt	i	nt	nt	nt
C=CCOC(=O)C(CO)NC(=O)CCCC(=O)O (stereo unspecified)	nt	nt	i	nt	i	nt	nt	nt
CN(C)c1ccc(NC(=S)c2ccccn2)cc1	i	i	42	i	i	i	i	38
CCC(C)Oc1ccc(C(=O)Nc2ccc(CN3CCOCC3)cc2)cc1 (stereo unspecified)	i	i	40	i	i	i	i	i
COc1ccc(S(=O)(=O)/N=C2\C=C(Nc3ccc(O)cc3)C(=O)c3ccccc32)cc1	89	93	71	i	74	88	83	92
CC(C)(C)c1ccc2c(c1)OC(C(=O)N/N=C/c1ccc[nH]1)CO2 (stereo unspecified)	nt	nt	47	nt	nt	nt	i	40
Cc1cc(NC(=O)c2ccc(NS(=O)(=O)c3ccc(F)cc3)cc2)no1	nt	nt	i	nt	i	nt	nt	nt
COc1cc(OC)cc(C(=O)/C=C2\Sc3ccccc3N2C)c1	i	i	i	i	i	i	nt	nt
CC1CCN(c2ccc(-c3cccc(NC(=O)C(F)(F)F)c3)nn2)CC1	i	i	40.6	i	i	i	i	i
SMILES	SRC1 inh	LRH-1 inv ag	COUP-TFII inh	GalR3 antagonist	SRC2 inh	NCOA3 inh	Gal4-VP16 ctr	NR2F2 inh conf
Cc1nn(C)cc1C(C)NC(=O)c1cc(COc2cccc3cnccc23)on1 (stereo unspecified)	i	i	38	i	i	i	i	i
O=C(NCCc1ccccc1)c1ccc2c(c1)OCCO2	i	i	71.3	i	75.8	i	36.5	53.4
CC(C)(C)c1ccc(C(=O)Nc2ccc([N+](=O)[O-])cn2)cc1	i	i	i	i	i	i	nt	nt
O=C(NC1=NCCS1)C1COc2ccccc2O1 (stereo unspecified)	i	i	49	i	57	i	19	49
Nc1ccc2c(c1)C(=O)C(=O)c1ccccc1-2	85	105	102	i	94	93	97	110
O=C(Nc1ccccc1)OC1CC2CC1[C@H]1CCCCN1[C@H]2Cc1ccccc1 (stereo partly specified)	nt	nt	i	nt	i	nt	nt	nt
NS(=O)(=O)c1ccc(CNc2ncnc3sccc23)cc1	i	i	i	i	i	i	nt	nt

Compound activity (PubChem BioAssay)
